Assay results as given in PMC8384837, “Expanding the binding specificity for RNA recognition by a PUF domain”.
Substitutions are numbered along the chain they refer to.

Columns and labels:
Experiment in all cases: yeast three-hybrid, YBZ-1, SC-Leu-His + 0.5 mM 3-AT, 4 days
Conditions in all cases: tags: N-Gal4 AD-HA kept; label: inside an RPR1-promoter hybrid RNA with tandem MS2 sites; ssRNA
PUM1 PUF domain R1-SLR = PUM1 PUF domain R1-SLR (Homo sapiens, UniProt Q14671 828-1176, R864L;Q867R)
Method in brief: (§1)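 The interaction score is the logarithmic change in variant frequency from input to selection. It uses log2, with a pseudocount of 1 for absent variants, and frequencies came from PCR-amplified, Illumina-sequenced repeat regions. The libraries were Pumilio-1 PUF domains randomized at the three base-contacting residues per repeat, co-expressed with matching RNA elements in strain YBZ-1 (LexA–MS2 coat fusion, HIS3 reporter). Plating lasted four days on SC-Leu (input) or SC-Leu-His + 0.5 mM 3-AT (selection).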

PUM1 PUF domain R1-KTS = PUM1 PUF domain R1-KTS (Homo sapiens, UniProt Q14671 828-1176, S863K;R864T;Q867S)
Method in brief: as §1

PUM1 PUF domain R3-TRF = PUM1 PUF domain R3-TRF (Homo sapiens, UniProt Q14671 828-1176, C935T;Q939F)
Method in brief: as §1

PUM1 PUF domain R3-GPT = PUM1 PUF domain R3-GPT (Homo sapiens, UniProt Q14671 828-1176, C935G;R936P;Q939T)
Method in brief: as §1

PUM1 PUF domain R3-LWT = PUM1 PUF domain R3-LWT (Homo sapiens, UniProt Q14671 828-1176, C935L;R936W;Q939T)
Method in brief: as §1

PUM1 PUF domain R3-EWE = PUM1 PUF domain R3-EWE (Homo sapiens, UniProt Q14671 828-1176, C935E;R936W;Q939E)
Method in brief: as §1

PUM1 PUF domain R3-RAT = PUM1 PUF domain R3-RAT (Homo sapiens, UniProt Q14671 828-1176, C935R;R936A;Q939T)
Method in brief: as §1

PUM1 PUF domain R7-KRG = PUM1 PUF domain R7-KRG (Homo sapiens, UniProt Q14671 828-1176, S1079K;N1080R;E1083G)
Method in brief: as §1

PUM1 PUF domain R7-TVG = PUM1 PUF domain R7-TVG (Homo sapiens, UniProt Q14671 828-1176, S1079T;N1080V;E1083G)
Method in brief: as §1

PUM1 PUF domain R5-NSV = PUM1 PUF domain R5-NSV (Homo sapiens, UniProt Q14671 828-1176, C1007N;R1008S;Q1011V)
Method in brief: as §1

PUM1 PUF domain R5-KLE = PUM1 PUF domain R5-KLE (Homo sapiens, UniProt Q14671 828-1176, C1007K;R1008L;Q1011E)
Method in brief: as §1

PUM1 PUF domain R5-EFR = PUM1 PUF domain R5-EFR (Homo sapiens, UniProt Q14671 828-1176, C1007E;R1008F;Q1011R)
Method in brief: as §1

PUM1 PUF domain R5-DCR = PUM1 PUF domain R5-DCR (Homo sapiens, UniProt Q14671 828-1176, C1007D;R1008C;Q1011R)
Method in brief: as §1

PUM1 PUF domain R3-IYL = PUM1 PUF domain R3-IYL (Homo sapiens, UniProt Q14671 828-1176, C935I;R936Y;Q939L)
Method in brief: as §1

PUM1 PUF domain R4-SML = PUM1 PUF domain R4-SML (Homo sapiens, UniProt Q14671 828-1176, N971S;H972M;Q975L)
Method in brief: as §1

PUM1 PUF domain R6-CFF = target: T1, PUM1 PUF domain R6-CFF (Homo sapiens, UniProt Q14671 828-1176, N1043C;Y1044F;Q1047F)
T1 sequence: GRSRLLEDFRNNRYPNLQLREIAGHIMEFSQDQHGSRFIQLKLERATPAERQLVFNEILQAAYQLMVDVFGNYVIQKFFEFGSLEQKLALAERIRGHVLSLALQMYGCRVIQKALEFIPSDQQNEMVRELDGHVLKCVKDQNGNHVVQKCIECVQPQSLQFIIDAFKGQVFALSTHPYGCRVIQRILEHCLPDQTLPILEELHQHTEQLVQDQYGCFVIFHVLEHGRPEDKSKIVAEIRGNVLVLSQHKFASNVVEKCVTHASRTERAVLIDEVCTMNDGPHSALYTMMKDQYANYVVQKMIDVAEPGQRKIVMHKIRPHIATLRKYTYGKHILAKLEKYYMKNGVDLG
Method in brief: as §1

PUM1 PUF domain R8-SHR = PUM1 PUF domain R8-SHR (Homo sapiens, UniProt Q14671 828-1176, N1122S;Y1123H;Q1126R)
Method in brief: as §1

PUM1 PUF domain R2-NFP = PUM1 PUF domain R2-NFP (Homo sapiens, UniProt Q14671 828-1176, Y900F;Q903P)
Method in brief: as §1

PUM1 PUF domain R5-SRT = PUM1 PUF domain R5-SRT (Homo sapiens, UniProt Q14671 828-1176, C1007S;Q1011T)
Method in brief: as §1

PUM1 PUF domain R6-NYW = target: T2, PUM1 PUF domain R6-NYW (Homo sapiens, UniProt Q14671 828-1176, Q1047W)
T2 sequence: T1 sequence with C216N, F217Y, F220W
Method in brief: as §1

## GGCUAGAACUAGUGGAUCCCCCGGCGCCCGGCGGCUCGAGCCCGGGUAAGUGUAAAUCGUCUGCAUGCCGCCGGGCGCCAUGCCUGCAGGUCGACUCUAGAAAACAUG
PUM1 PUF domain R1-SLR
  binding signal: 3.37 log2 enrichment (interaction score)
PUM1 PUF domain R1-KTS
  binding signal: 4.91 log2 enrichment (interaction score)

## GGCUAGAACUAGUGGAUCCCCCGGCGCCCGGCGGCUCGAGCCCGGGUAAGUGUAAUUAGUCUGCAUGCCGCCGGGCGCCAUGCCUGCAGGUCGACUCUAGAAAACAUG
PUM1 PUF domain R3-TRF
  binding signal: 0.63 log2 enrichment (interaction score)
PUM1 PUF domain R3-GPT
  binding signal: 2.69 log2 enrichment (interaction score)
PUM1 PUF domain R3-LWT
  binding signal: 4.05 log2 enrichment (interaction score)
PUM1 PUF domain R3-EWE
  binding signal: 4.69 log2 enrichment (interaction score)
PUM1 PUF domain R3-RAT
  binding signal: 3.26 log2 enrichment (interaction score)

## GGCUAGAACUAGUGGAUCCCCCGGCGCCCGGCGGCUCGAGCCCGGGUAAGUUUAAAUAGUCUGCAUGCCGCCGGGCGCCAUGCCUGCAGGUCGACUCUAGAAAACAUG
PUM1 PUF domain R7-KRG
  binding signal: 2.98 log2 enrichment (interaction score)
PUM1 PUF domain R7-TVG
  binding signal: 4.37 log2 enrichment (interaction score)

## GGCUAGAACUAGUGGAUCCCCCGGCGCCCGGCGGCUCGAGCCCGGGUAAGUCUAAAUAGUCUGCAUGCCGCCGGGCGCCAUGCCUGCAGGUCGACUCUAGAAAACAUG
PUM1 PUF domain R7-KRG
  binding signal: 2.64 log2 enrichment (interaction score)

## GGCUAGAACUAGUGGAUCCCCCGGCGCCCGGCGGCUCGAGCCCGGGUAAGUGUGAAUAGUCUGCAUGCCGCCGGGCGCCAUGCCUGCAGGUCGACUCUAGAAAACAUG
PUM1 PUF domain R5-NSV
  binding signal: 0.18 log2 enrichment (interaction score)

## GGCUAGAACUAGUGGAUCCCCCGGCGCCCGGCGGCUCGAGCCCGGGUAAGUGUAAAUUGUCUGCAUGCCGCCGGGCGCCAUGCCUGCAGGUCGACUCUAGAAAACAUG
PUM1 PUF domain R1-SLR
  binding signal: 0.57 log2 enrichment (interaction score)

## GGCUAGAACUAGUGGAUCCCCCGGCGCCCGGCGGCUCGAGCCCGGGUAAGUGUAAGUAGUCUGCAUGCCGCCGGGCGCCAUGCCUGCAGGUCGACUCUAGAAAACAUG
PUM1 PUF domain R3-EWE
  binding signal: 4.74 log2 enrichment (interaction score)

## GGCUAGAACUAGUGGAUCCCCCGGCGCCCGGCGGCUCGAGCCCGGGUAAGUGUUAAUAGUCUGCAUGCCGCCGGGCGCCAUGCCUGCAGGUCGACUCUAGAAAACAUG
PUM1 PUF domain R5-NSV
  binding signal: 2.21 log2 enrichment (interaction score)
PUM1 PUF domain R5-KLE
  binding signal: 2.51 log2 enrichment (interaction score)

## GGCUAGAACUAGUGGAUCCCCCGGCGCCCGGCGGCUCGAGCCCGGGUAAGUGUCAAUAGUCUGCAUGCCGCCGGGCGCCAUGCCUGCAGGUCGACUCUAGAAAACAUG
PUM1 PUF domain R5-EFR
  binding signal: 1.31 log2 enrichment (interaction score)
PUM1 PUF domain R5-DCR
  binding signal: 2.94 log2 enrichment (interaction score)
PUM1 PUF domain R5-KLE
  binding signal: 5.37 log2 enrichment (interaction score)

## GGCUAGAACUAGUGGAUCCCCCGGCGCCCGGCGGCUCGAGCCCGGGUAAGUGUAAAUAGUCUGCAUGCCGCCGGGCGCCAUGCCUGCAGGUCGACUCUAGAAAACAUG
PUM1 PUF domain R3-TRF
  binding signal: 4.8 log2 enrichment (interaction score)
PUM1 PUF domain R3-GPT
  binding signal: 2.91 log2 enrichment (interaction score)
PUM1 PUF domain R3-IYL
  binding signal: 4.44 log2 enrichment (interaction score)
PUM1 PUF domain R4-SML
  binding signal: 3.12 log2 enrichment (interaction score)
PUM1 PUF domain R5-EFR
  binding signal: 3.42 log2 enrichment (interaction score)
PUM1 PUF domain R3-LWT
  binding signal: 3.77 log2 enrichment (interaction score)
PUM1 PUF domain R6-CFF
  binding signal: 4.85 log2 enrichment (interaction score)
PUM1 PUF domain R8-SHR
  binding signal: 4.08 log2 enrichment (interaction score)
PUM1 PUF domain R2-NFP
  binding signal: 2.11 log2 enrichment (interaction score)
PUM1 PUF domain R5-SRT
  binding signal: 3.34 log2 enrichment (interaction score)
PUM1 PUF domain R6-NYW
  binding signal: 2.24 log2 enrichment (interaction score)

## GGCUAGAACUAGUGGAUCCCCCGGCGCCCGGCGGCUCGAGCCCGGGUAAGCGUAAAUAGUCUGCAUGCCGCCGGGCGCCAUGCCUGCAGGUCGACUCUAGAAAACAUG
PUM1 PUF domain R8-SHR
  binding signal: 3.61 log2 enrichment (interaction score)
